For some of these results: Entries with a potency or affinity are not part of this list.
Columns and labels:
Design in all cases: scale not given: direction of the effect not stated beside the values
[1] = target: Protein translocase subunit SecA (Escherichia coli (strain K12)) (UniProt P10408); assay: Assay to Identify E. coli SecA ATPase Inhibitors; type: functional; settings: 30 µM
[2] = target: T1, Ubiquitin-activating enzyme e1, putative (Leishmania donovani (strain BPK282A1)) (UniProt E9BSI1); assay: Leishmania donovani Ubiquitin Activating Enzyme (LdE1); type: functional; settings: 30 µM
T1 sequence (whole entry): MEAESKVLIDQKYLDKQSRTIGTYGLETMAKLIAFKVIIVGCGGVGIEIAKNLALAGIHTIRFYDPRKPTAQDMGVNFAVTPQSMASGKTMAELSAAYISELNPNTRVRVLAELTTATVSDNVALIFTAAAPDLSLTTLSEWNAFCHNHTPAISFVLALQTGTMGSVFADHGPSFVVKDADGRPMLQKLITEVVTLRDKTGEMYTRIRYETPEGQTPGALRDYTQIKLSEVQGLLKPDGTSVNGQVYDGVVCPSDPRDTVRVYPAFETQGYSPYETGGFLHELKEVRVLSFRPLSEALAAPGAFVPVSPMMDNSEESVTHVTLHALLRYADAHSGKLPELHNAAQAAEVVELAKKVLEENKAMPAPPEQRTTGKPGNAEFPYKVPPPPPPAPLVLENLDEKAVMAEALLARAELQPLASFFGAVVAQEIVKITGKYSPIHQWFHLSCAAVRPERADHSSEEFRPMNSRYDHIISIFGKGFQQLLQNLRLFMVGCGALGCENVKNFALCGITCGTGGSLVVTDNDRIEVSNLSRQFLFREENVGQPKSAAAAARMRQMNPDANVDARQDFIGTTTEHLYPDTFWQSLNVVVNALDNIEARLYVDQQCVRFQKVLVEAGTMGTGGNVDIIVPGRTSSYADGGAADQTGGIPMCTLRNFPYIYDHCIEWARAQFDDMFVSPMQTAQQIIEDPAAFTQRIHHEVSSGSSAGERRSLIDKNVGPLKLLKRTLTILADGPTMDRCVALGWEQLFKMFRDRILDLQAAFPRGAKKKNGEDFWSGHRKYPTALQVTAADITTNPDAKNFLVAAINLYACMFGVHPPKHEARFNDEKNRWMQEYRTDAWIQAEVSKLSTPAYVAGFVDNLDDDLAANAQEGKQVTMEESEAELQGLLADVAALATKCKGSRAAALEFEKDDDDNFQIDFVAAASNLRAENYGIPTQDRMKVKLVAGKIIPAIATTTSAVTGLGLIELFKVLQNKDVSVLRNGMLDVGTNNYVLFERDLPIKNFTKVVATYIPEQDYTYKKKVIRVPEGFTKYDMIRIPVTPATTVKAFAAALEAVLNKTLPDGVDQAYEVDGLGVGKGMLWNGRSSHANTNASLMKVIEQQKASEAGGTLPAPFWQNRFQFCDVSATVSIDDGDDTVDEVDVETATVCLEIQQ

[3] = target: AMP-activated protein kinase, AMPK (Homo sapiens) (UniProt P54646+O43741+P54619+Q9UGJ0+Q9Y478+Q13131+Q9UGI9); assay: AMP-dependent Kinase enzyme assay. An in vitro enzyme assay that detects ADP turnover that is directly proportional to AMPK activity. This uses naive AMPK that is activated during the assay with MK-8722; type: functional; settings: 30 µM
[4] = target: Sialic acid-binding Ig-like lectin 9 (Homo sapiens) (UniProt Q9Y336); assay: Hs-Siglec9 ALPHAscreen SOP 20170721; settings: 10 µM
Sialic acid-binding Ig-like lectin 9 (Homo sapiens), sequence (Q9Y336 whole entry): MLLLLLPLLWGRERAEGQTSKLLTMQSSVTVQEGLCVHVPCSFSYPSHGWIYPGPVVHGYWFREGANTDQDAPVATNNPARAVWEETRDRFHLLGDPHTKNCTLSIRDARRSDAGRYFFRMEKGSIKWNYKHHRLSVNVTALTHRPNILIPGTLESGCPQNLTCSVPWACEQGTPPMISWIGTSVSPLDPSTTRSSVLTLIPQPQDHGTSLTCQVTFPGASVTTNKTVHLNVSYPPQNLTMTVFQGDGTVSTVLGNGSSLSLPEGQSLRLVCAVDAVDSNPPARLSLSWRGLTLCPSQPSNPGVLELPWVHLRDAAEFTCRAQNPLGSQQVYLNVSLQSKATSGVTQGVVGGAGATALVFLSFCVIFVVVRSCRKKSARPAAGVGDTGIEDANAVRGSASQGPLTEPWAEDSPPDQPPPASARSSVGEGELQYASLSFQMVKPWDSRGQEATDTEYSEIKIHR

Trypanosoma cruzi = assay: Trypanosoma cruzi phosphomannomutase and mannose-1-phosphate guanylyltransferase assay; type: functional; settings: 10 µM
[5] = target: T2, Arginase-2, mitochondrial (Homo sapiens) (UniProt P78540); assay: in vitro enzyme assay to detect the production of urea directly proportional to the activity of Arginase II; type: functional; settings: 33.3 µM; also: in the data most compounds retested in dose-response had high values
T2 sequence (whole entry): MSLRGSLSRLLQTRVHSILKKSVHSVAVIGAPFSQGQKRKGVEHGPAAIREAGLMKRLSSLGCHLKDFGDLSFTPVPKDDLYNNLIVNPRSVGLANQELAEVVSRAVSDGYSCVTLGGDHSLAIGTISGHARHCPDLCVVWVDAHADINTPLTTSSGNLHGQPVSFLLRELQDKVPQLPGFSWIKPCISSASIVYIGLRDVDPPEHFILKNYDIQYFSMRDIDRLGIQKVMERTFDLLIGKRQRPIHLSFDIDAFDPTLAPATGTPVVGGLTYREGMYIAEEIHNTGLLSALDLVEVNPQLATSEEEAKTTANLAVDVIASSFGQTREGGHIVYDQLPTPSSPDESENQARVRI

[6] = target: T3, Proteasome subunit beta (Trypanosoma cruzi) (UniProt O96673); assay: Trypanosoma cruzi proteasome chymotrypsin-like activity (TcProtChymo) assay.; also: in the data most compounds retested in dose-response had high values; type: functional; settings: 9.37 µM
T3 sequence (whole entry): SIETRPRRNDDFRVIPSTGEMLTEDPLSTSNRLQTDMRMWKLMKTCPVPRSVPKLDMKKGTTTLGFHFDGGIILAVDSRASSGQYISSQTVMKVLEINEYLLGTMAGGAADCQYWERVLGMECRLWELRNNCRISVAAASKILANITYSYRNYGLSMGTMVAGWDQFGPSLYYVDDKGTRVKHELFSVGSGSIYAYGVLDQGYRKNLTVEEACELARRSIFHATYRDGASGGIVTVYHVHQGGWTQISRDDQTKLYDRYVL

Homo sapiens = species: Homo sapiens; assay: To identify inhibition of the IFN signalling (Jak-Stat) pathway via expression of an eGFP reporter gene under the control of an IFN-stimulated response element (ISRE) containing MxA promoter.; type: functional; settings: 30 µM
[7] = target: T4, Tyrosyl-tRNA synthetase, putative (Trypanosoma cruzi (strain CL Brener)) (UniProt Q4DSP6); assay: Trypanosoma cruzi tyrosyl tRNA synthetase (TcYRS) _High Tyrosine SOP; type: functional; settings: 30 µM; also: in the data most compounds retested in dose-response had high values
T4 sequence (whole entry): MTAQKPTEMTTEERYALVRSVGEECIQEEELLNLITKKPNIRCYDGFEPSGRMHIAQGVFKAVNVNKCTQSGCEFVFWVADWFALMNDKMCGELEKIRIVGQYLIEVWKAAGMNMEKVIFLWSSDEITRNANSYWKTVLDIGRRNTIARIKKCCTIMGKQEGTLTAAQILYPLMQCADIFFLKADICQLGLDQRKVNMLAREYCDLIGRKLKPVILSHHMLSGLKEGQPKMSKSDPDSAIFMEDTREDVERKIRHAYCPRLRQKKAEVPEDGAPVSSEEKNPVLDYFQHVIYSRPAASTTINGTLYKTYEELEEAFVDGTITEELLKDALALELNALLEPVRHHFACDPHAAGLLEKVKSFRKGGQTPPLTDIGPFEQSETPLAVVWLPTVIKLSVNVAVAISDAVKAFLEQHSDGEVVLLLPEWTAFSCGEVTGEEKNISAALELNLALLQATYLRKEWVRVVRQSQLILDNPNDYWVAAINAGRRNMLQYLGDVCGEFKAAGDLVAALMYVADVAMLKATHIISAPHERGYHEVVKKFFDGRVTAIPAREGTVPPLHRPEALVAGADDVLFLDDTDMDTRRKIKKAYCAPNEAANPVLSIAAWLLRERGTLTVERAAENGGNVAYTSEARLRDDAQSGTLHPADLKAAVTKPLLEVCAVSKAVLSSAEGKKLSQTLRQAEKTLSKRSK

[8] = target: T4, Tyrosyl-tRNA synthetase, putative (Trypanosoma cruzi (strain CL Brener)); assay: Trypanosoma cruzi tyrosyl tRNA synthetase (TcYRS) SOP; type: functional; settings: 30 µM
[9] = target: Chromo domain-containing protein 1 (Saccharomyces cerevisiae (strain ATCC 204508 / S288c) (Baker's yeast)) (UniProt P32657); assay: ScCHD-1 Enzyme Inhibition Assay; type: functional; settings: 30 µM; also: in the data most compounds retested in dose-response had high values
Chromo domain-containing protein 1 (Saccharomyces cerevisiae (strain ATCC 204508 / S288c) (Baker's yeast)), sequence (P32657 whole entry, the tested form may be a part): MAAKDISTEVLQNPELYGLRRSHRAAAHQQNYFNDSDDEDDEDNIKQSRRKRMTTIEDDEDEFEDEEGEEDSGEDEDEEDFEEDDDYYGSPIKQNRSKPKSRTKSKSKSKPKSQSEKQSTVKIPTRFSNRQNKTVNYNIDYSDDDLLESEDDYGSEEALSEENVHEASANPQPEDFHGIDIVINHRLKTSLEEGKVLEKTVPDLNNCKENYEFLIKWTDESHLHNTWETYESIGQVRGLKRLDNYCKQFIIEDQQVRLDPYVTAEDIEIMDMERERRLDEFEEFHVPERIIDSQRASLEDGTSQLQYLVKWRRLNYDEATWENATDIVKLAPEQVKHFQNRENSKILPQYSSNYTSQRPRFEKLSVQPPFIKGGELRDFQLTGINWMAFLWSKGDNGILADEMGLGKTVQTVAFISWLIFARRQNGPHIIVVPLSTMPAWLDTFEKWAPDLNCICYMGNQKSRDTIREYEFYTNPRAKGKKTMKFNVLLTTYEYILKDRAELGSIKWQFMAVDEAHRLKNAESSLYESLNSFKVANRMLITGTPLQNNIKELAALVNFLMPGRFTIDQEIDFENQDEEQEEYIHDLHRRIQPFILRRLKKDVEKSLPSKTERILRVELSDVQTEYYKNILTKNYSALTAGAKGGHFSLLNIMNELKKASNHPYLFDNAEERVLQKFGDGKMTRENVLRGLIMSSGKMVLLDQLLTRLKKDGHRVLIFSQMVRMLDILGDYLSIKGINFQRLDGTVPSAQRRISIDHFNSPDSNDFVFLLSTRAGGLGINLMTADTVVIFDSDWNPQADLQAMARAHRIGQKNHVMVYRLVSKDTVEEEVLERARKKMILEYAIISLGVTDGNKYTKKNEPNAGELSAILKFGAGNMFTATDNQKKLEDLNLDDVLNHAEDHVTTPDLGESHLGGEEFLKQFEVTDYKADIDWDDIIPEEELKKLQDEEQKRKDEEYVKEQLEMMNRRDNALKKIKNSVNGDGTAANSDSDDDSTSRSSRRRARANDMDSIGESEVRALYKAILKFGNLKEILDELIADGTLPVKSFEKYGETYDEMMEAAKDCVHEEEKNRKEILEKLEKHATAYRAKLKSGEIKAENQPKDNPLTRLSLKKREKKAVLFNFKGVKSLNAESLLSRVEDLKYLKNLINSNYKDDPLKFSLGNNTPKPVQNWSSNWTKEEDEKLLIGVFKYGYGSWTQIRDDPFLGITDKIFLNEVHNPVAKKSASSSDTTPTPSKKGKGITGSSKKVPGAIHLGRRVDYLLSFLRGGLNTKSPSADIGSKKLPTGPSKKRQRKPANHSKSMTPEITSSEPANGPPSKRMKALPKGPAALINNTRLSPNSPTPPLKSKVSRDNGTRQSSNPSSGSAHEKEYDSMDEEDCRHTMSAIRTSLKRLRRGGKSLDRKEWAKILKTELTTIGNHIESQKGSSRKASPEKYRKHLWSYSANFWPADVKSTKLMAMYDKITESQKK

Protein translocase subunit SecA (Escherichia coli (strain K12)), sequence (P10408 whole entry): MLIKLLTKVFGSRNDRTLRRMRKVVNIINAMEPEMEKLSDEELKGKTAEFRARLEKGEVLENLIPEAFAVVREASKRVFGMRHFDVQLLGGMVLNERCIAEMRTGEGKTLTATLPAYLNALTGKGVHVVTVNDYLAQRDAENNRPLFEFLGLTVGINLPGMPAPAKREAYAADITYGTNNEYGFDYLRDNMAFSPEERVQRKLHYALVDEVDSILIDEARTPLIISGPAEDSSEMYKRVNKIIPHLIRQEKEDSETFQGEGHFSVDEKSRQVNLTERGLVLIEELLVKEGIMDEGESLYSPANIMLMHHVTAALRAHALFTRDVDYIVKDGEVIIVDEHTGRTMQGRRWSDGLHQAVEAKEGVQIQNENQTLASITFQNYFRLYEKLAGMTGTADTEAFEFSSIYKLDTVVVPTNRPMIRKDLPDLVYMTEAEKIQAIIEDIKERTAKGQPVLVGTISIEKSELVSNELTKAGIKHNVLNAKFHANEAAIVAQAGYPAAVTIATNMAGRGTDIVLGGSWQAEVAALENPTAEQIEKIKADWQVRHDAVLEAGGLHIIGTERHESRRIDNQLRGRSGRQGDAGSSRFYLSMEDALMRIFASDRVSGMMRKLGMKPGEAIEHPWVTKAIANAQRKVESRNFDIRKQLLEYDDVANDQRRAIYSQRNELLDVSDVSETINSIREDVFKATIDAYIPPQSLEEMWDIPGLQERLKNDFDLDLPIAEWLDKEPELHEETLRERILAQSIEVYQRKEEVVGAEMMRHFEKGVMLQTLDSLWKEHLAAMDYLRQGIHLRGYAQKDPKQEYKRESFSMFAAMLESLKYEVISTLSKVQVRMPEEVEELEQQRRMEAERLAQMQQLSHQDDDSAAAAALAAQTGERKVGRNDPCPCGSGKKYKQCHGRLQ

Structure (SMILES) | Percent Effect [1] [%] | Percent Effect [2] [%] | Percent Effect [3] [%] | Percent Effect [4] [%] | Percent Effect (Trypanosoma cruzi) [%] | Percent Effect [5] [%] | Percent Effect [6] [%] | Percent Effect (Homo sapiens) [%] | Percent Effect [7] [%] | Percent Effect [8] [%] | Percent Effect [9] [%]
CC(C)c1nccn1C1CCCN(C(=O)c2cccc3c2OCO3)C1 (stereo not drawn) | 1.99 | -46 | -3.6 | 9.39 | 2.55 | -5.61 | 2.16 | 9.02 | 2.46 | 11.1 | -2.9
CS(=O)(=O)N1CCC2(CN(C(=O)c3cccnc3)C2)C1 | -2.76 | 5.48 | -1.91 | 3.06 | -2.18 | -2.79 | 14.3 | 23.4 | 4.17 | 6.17 | -1.65
Cn1cnnc1C1CCCN(C(=O)c2ccc3c(c2)OCCCO3)C1 (stereo not drawn) | -6.73 | 18.2 | -5.65 | -3.72 | 3.04 | 0.21 | 15.3 | -4.88 | 4.76 | 23.5 | -15.9
CC(C)C(C(=O)N1CCN(Cc2ccncc2)CC1)n1cncn1 (stereo not drawn) | -4.08 | 7.79 | 4.2 | 5.43 | 0.0983 | -11 | 3.83 | -1.24 | 3.23 | 11.1 | 2.61
COc1cnc(C2(O)CCN(C(=O)c3ccncc3)CC2)c(OC)n1 | -4.14 | 4.05 | 8.66 | 2.87 | 2.77 | -1.16 | 3.74 | 8.85 | 2.15 | 9.09 | -11.8
CCN(C)c1ncnc2c1CCN(Cc1csc(C)n1)CC2 | -0.747 | 8.11 | 4.65 | 2.61 | -1.07 | 4.78 | 25.1 | -16.4 | 6.49 | 15.4 | -2.96
NC(=O)c1ccc(S(=O)(=O)NC2CCN(Cc3ccccc3)C2=O)cc1 (stereo not drawn) | -3.79 | 17.7 | 9.8 | 5.49 | 0.472 | -3.42 | 0.901 | 2.7 | 5.42 | 11.4 | -6.86
Cn1nc(C2CCCN(C(=O)Cc3ccsc3)C2)c2nccnc21 (stereo not drawn) | -5.11 | 9.46 | 7.86 | 10.4 | -5.14 | -1.16 | 8.89 | 23.9 | -1.07 | 6.49 | -13.9

Reference: ChEMBL document CHEMBL3988442, “University of Dundee, Small-Polar-MMV Screening Library” (2021)
